# Test results from PubChem BioAssay.
# Inconclusive results are not listed. For part of these data: Results with a measured potency or affinity are listed apart. Calls of active or inactive are those of the source. Unless noted, how the calls were made is not given here.
# Experiments:
# [1] = antimalarial activity against Dd2 strain (AID 2302;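 active means growth inhibition above 50% at the single 2 µM test dose, taken to imply half-maximal potency below 2 µM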;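 further: 0% = DMSO untreated growth and 100% = chloroquine plus artemisinin killed control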); settings: P. falciparum Dd2 in RBCs, LDH growth readout, 72 h; at 2 µM; stronger effect = higher value
# [2] = HepG2 cytotoxicity, primary screen, cytotoxicity control for P. falciparum antimalarial project, cell-based, ATP luminescence (AID 2303;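 active means inhibition above 50%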;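 further: 0% = DMSO wells and 100% = digitonin-killed cells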); settings: HepG2 viability, 24-48 h, at 10 µM, stronger effect = higher value
# [3] = biological target: L-lactate dehydrogenase (Plasmodium falciparum (isolate CDC / Honduras)) (UniProt Q27743); test: PfLDH activity inhibition – cell lysate, 3D7 strain, counter-screen for P. falciparum growth inhibition project (AID 2304);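 further: 0% = vehicle and 100% = reference inhibitor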; settings: P. falciparum 3D7 crude extract, LDH APAD/NBT absorbance; at 2 µM; stronger effect = higher value
# [4] = inhibition of 3D7 malaria parasite growth – strain 3D7 (AID 2306);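 further: 0% = DMSO wells and 100% = chloroquine plus artemisinin control wells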; settings: P. falciparum 3D7 erythrocytic growth, LDH absorbance, 72 h; at 2 µM; stronger effect = higher value
# [5] = biological target: Plasmodium falciparum protein kinase 6 (PK6, PF3D7_1337100) (UniProt Q8IDW1); test: PfPK6 kinase inhibitors, biochemical, TCAMS library (AID 1159586); settings: recombinant PfPK6, Kinase-Glo ATP depletion luminescence
# [6] = biological target: Protein kinase 7 (PK7), Plasmodium falciparum 3D7 (PF3D7_0213400) (UniProt Q7YTF7); test: inhibition of Plasmodium PK7 catalytic activity – biochemical, TCAMS antimalarial set, Kinase-Glo luminescence (AID 1159587); settings: recombinant PfPK7, Kinase-Glo ATP depletion luminescence
# [7] = biological target: Calcium-dependent protein kinase 4 (Plasmodium falciparum (isolate 3D7)) (UniProt Q8IBS5); test: PfCDPK4 kinase inhibitors, biochemical, TCAMS library (AID 1159588; cut-off not given, nearly all actives have IC50 up to about 0.91 µM); settings: recombinant PfCDPK4, Kinase-Glo ATP depletion luminescence
# [8] = test system: Aerobactin synthetase IucA (Klebsiella pneumoniae); test: IucA aerobactin synthetase inhibitors, biochemical, Tocris library, absorbance (AID 1345561); settings: purified IucA enzyme assay, absorbance (OD) read-out; stronger effect = lower value;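 tested at 8 µM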;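 further: 100% = enzyme without compound and 0% = no enzyme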
# [9] = growth inhibition of DIPG glioma cells, dose response, cell-based, SU-DIPG-XVII, MIPE5.0, CellTiter-Glo, qHTS (AID 1347060; cut-off not given, nearly all actives have AC50 up to about 26 µM;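 further: cells exposed to compound for 48 hours before viability readout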); settings: SU-DIPG-XVII viability, CellTiter-Glo ATP luminescence
# [10] = growth inhibition of DIPG glioma cells, dose response, cell-based, SU-DIPG-XIII, MIPE4.0, CellTiter-Glo, qHTS (AID 1347061; cut-off not given, nearly all actives have AC50 up to about 37 µM;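 further: cells exposed to compound for 48 hours before readout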); settings: SU-DIPG-XIII viability, CellTiter-Glo ATP luminescence
# [11] = growth inhibition of DIPG glioma cells, dose response, cell-based, JHH-DIPG-1, MIPE4.0, CellTiter-Glo, qHTS (AID 1347062; cut-off not given, nearly all actives have AC50 up to about 27 µM;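 further: cells exposed to compound for two days before readout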); settings: JHH-DIPG-1 viability, CellTiter-Glo ATP luminescence
# [12] = growth inhibition of DIPG glioma cells, dose response, cell-based, SU-DIPG-IV, MIPE4.0, CellTiter-Glo, qHTS (AID 1347063; cut-off not given, nearly all actives have AC50 up to about 30 µM;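 further: compound exposure lasted 48 hours before the viability readout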); settings: SU-DIPG-IV viability, CellTiter-Glo ATP luminescence
# [13] = growth inhibition of DIPG glioma cells, dose response, cell-based, SU-DIPG-XIII, MIPE5.0, CellTiter-Glo, qHTS (AID 1347064; cut-off not given, nearly all actives have AC50 up to about 23 µM;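 further: cells exposed to compound for 48 hours before the viability read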); settings: SU-DIPG-XIII viability, CellTiter-Glo ATP luminescence
# [14] = viability loss in pontine glioma line – cell-based, SU-DIPG-XXV, MIPE5.0, CellTiter-Glo, qHTS, dose response (AID 1347065; cut-off not given, nearly all actives have AC50 up to about 26 µM;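 further: cells exposed to compound for 48 hours before ATP readout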); settings: CellTiter-Glo ATP luminescence
# [15] = SU-DIPG-VI glioma cell viability, MIPE4.0 library, CellTiter-Glo luminescence, qHTS (AID 1347066; cut-off not given, nearly all actives have AC50 up to about 30 µM;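 further: cells exposed to compound for 48 hours before readout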); settings: CellTiter-Glo ATP luminescence
# [16] = JHH-DIPG-1 glioma cell viability, MIPE5.0 library, CellTiter-Glo luminescence, qHTS (AID 1347067; cut-off not given, nearly all actives have AC50 up to about 26 µM;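 further: cells exposed to compound for 48 hours before readout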); settings: JHH-DIPG-1 glioma viability, CellTiter-Glo ATP luminescence
# [17] = SU-DIPG-XXV glioma cell viability, MIPE5.0 library, qHTS (AID 1347068; cut-off not given, nearly all actives have IC50 up to about 30 µM)
# [18] = sensitizers of A549 cells to miR-34 induction, primary screen, imaging, A549 dox-inducible miR-34, nuclei and caspase counts (AID 1347080;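 active means compounds whose cell count with miR-34 switched on is under 0.7 times the count with it off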); settings: A549 miR-34 inducible, Hoechst nuclei count, 48 h
# [19] = modifiers of HSF1 nuclear foci, imaging, Selleck Cancer Library (AID 1347162; in the data active means plate-normalised HSF1 focus index below about 0.46); settings: human cells, at 10 µM; SSMD: measured here: HSF1 foci SSMD mean; cell count: measured here: cell number; plate-normalised HSF1 focus index: stronger effect = lower value
# [20] = viability rescue of complex I mutant cybrids, primary screen, cell-based, galactose medium, ATP luminescence (AID 1645843;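 active means z-score of at least 1.8 in each of two replicates, scored against plate mean and spread of sample wells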;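 further: positive z means more ATP and so rescue of galactose-driven cybrid death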); settings: complex I mutant cybrid cells, 72 h, stronger effect = higher value
# Chain of Plasmodium falciparum protein kinase 6 (PK6, PF3D7_1337100) (Q8IDW1 1-305): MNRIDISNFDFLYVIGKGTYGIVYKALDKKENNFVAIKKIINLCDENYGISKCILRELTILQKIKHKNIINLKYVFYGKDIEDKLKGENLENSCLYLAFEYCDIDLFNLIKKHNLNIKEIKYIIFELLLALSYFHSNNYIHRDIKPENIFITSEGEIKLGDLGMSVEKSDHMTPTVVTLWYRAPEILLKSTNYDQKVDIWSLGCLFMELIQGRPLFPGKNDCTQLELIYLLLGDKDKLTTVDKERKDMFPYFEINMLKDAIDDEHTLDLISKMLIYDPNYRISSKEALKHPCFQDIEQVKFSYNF
# Chain of Protein kinase 7 (PK7), Plasmodium falciparum 3D7 (PF3D7_0213400) (Q7YTF7 1-343): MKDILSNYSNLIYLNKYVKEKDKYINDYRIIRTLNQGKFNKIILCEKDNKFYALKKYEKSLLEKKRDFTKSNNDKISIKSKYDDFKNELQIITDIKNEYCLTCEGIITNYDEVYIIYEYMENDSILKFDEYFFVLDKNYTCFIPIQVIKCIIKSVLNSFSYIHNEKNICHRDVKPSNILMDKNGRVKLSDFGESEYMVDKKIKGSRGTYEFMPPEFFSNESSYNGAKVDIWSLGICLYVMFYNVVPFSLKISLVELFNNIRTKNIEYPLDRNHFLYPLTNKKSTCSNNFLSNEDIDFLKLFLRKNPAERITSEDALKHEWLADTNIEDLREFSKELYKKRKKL
# Chain of L-lactate dehydrogenase (Plasmodium falciparum (isolate CDC / Honduras)) (Q27743 whole entry, looked up): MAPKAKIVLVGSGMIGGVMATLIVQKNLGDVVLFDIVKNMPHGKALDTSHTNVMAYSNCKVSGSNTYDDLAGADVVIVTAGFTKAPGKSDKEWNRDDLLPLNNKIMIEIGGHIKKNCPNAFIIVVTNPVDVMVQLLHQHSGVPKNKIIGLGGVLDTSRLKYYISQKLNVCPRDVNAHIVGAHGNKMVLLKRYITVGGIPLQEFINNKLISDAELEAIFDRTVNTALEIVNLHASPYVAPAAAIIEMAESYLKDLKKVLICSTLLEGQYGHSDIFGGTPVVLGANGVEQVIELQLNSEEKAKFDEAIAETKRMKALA
# Chain of Calcium-dependent protein kinase 4 (Plasmodium falciparum (isolate 3D7)) (Q8IBS5 whole entry, looked up): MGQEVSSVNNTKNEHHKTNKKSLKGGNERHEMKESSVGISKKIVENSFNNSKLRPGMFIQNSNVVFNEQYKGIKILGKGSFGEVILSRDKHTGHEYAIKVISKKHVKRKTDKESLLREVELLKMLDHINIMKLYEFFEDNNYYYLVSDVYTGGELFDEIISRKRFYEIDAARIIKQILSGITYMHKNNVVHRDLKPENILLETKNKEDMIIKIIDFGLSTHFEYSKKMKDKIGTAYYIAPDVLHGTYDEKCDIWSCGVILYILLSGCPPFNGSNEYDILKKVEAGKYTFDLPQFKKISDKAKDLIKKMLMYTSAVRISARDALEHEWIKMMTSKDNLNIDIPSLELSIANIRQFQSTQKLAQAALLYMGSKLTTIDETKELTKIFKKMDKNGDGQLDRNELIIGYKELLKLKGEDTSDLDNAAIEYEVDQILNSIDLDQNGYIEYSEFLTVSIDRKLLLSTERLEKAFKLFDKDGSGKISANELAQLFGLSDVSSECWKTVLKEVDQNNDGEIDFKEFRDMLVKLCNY
compound,measurement,setting,value
NCc1ccc(Nc2nccc(Nc3ccc(-c4ccccc4)cc3)n2)cc1,growth inhibition,[1],98% (active)
same,inhibition,[2],47% (inactive)
same,inhibition,[3],-1% (inactive)
same,growth inhibition,[4],101% (active)
same,outcome,[5],inactive
same,outcome,[6],inactive
same,outcome,[7],inactive
CNCC(C)(C)c1nc(-c2ccc(Cl)c(O)c2)c(-c2ccncc2)[nH]1,growth inhibition,[1],96% (active)
same,inhibition,[2],46% (inactive)
same,inhibition,[3],-2% (inactive)
same,growth inhibition,[4],98% (active)
same,outcome,[5],inactive
same,outcome,[6],inactive
same,outcome,[7],inactive
CN(C)CCOc1ccc(-c2cc(-c3ccnc(N)n3)c(-c3ccc(Cl)c(O)c3)o2)cc1,growth inhibition,[1],91% (active)
same,inhibition,[2],14% (inactive)
same,inhibition,[3],5% (inactive)
same,growth inhibition,[4],101% (active)
same,outcome,[5],inactive
same,outcome,[6],inactive
same,outcome,[7],inactive
NC(=O)c1ccccc1Nc1nc(Nc2ccn[nH]2)ncc1Cl,growth inhibition,[1],93% (active)
same,inhibition,[2],67% (active)
same,inhibition,[3],-4% (inactive)
same,growth inhibition,[4],96% (active)
same,outcome,[5],inactive
same,outcome,[6],inactive
same,outcome,[7],inactive
Cc1cccc2[nH]c(-c3cc(-c4cn[nH]c4)cnc3N)nc12,growth inhibition,[1],93% (active)
same,inhibition,[2],37% (inactive)
same,inhibition,[3],0% (inactive)
same,growth inhibition,[4],101% (active)
same,outcome,[5],inactive
same,outcome,[6],inactive
same,outcome,[7],inactive
COc1ccc(Nc2ncc3c(-c4cccc(NC(=O)Cc5cccc(O)c5)c4)c[nH]c3n2)cc1OC,growth inhibition,[1],96% (active)
same,inhibition,[2],44% (inactive)
same,inhibition,[3],-6% (inactive)
same,growth inhibition,[4],101% (active)
same,outcome,[5],inactive
same,outcome,[6],inactive
same,outcome,[7],inactive
Cc1ccc(O)cc1Nc1ccnc2cc(-c3cccc(CNCCS(C)(=O)=O)c3)ccc12,growth inhibition,[1],100% (active)
same,inhibition,[2],9% (inactive)
same,inhibition,[3],2% (inactive)
same,growth inhibition,[4],99% (active)
same,outcome,[5],inactive
same,outcome,[6],inactive
same,outcome,[7],inactive
CN(C)Cc1ccc(-c2ccc3c(Nc4ccc(Cl)cc4F)ccnc3c2)o1,growth inhibition,[1],99% (active)
same,inhibition,[2],13% (inactive)
same,inhibition,[3],-3% (inactive)
same,growth inhibition,[4],100% (active)
same,outcome,[5],inactive
same,outcome,[6],inactive
same,outcome,[7],inactive
CC(C)(CN)c1nc(-c2ccc(Cl)c(O)c2)c(-c2ccnc(N)n2)[nH]1,growth inhibition,[1],95% (active)
same,inhibition,[2],34% (inactive)
same,inhibition,[3],-5% (inactive)
same,growth inhibition,[4],95% (active)
same,outcome,[5],inactive
same,outcome,[6],inactive
same,outcome,[7],inactive
CS(=O)(=O)CCNCc1cccc(-c2ccc3c(Nc4ccc(Oc5cccnc5)cc4)ccnc3c2)c1,growth inhibition,[1],99% (active)
same,inhibition,[2],27% (inactive)
same,inhibition,[3],4% (inactive)
same,growth inhibition,[4],101% (active)
same,outcome,[5],inactive
same,outcome,[6],inactive
same,outcome,[7],inactive
NCC1(c2nc(-c3ccc(Cl)c(O)c3)c(-c3ccncc3)[nH]2)CCCCC1,growth inhibition,[1],98% (active)
same,inhibition,[2],48% (inactive)
same,inhibition,[3],-2% (inactive)
same,growth inhibition,[4],98% (active)
same,outcome,[5],inactive
same,outcome,[6],inactive
same,outcome,[7],inactive
O=C(NCCN1CCC(c2ccncc2)CC1)c1ccc(Nc2nccc(Nc3ccc(Oc4ccccc4)cc3)n2)cc1,growth inhibition,[1],90% (active)
same,inhibition,[2],17% (inactive)
same,inhibition,[3],1% (inactive)
same,growth inhibition,[4],102% (active)
same,outcome,[5],inactive
same,outcome,[6],inactive
same,outcome,[7],inactive
COc1ccc(C(=O)NCC(C)(C)c2nc(-c3ccc(Cl)c(O)c3)c(-c3ccncc3)[nH]2)cc1OCCN(C(C)C)C(C)C,growth inhibition,[1],96% (active)
same,inhibition,[2],62% (active)
same,inhibition,[3],4% (inactive)
same,growth inhibition,[4],102% (active)
same,outcome,[5],inactive
same,outcome,[6],inactive
same,outcome,[7],inactive
CN1CCN(Cc2cccc(Nc3nccc(Nc4ccc(Oc5ccccc5)cc4)n3)c2)CC1,growth inhibition,[1],80% (active)
same,inhibition,[2],30% (inactive)
same,inhibition,[3],2% (inactive)
same,growth inhibition,[4],97% (active)
same,outcome,[5],inactive
same,outcome,[6],inactive
same,outcome,[7],inactive
NS(=O)(=O)c1cccc(Nc2nc(N[C@@H]3CCNC3)nc3cc[nH]c(=O)c23)c1,growth inhibition,[1],98% (active)
same,inhibition,[2],7% (inactive)
same,inhibition,[3],0% (inactive)
same,growth inhibition,[4],99% (active)
same,outcome,[5],inactive
same,outcome,[6],inactive
c1ccc(Oc2ccc(Nc3ccnc(Nc4ccc(OCCN5CCCCC5)cc4)n3)cc2)cc1,growth inhibition,[1],66% (active)
same,inhibition,[2],23% (inactive)
same,inhibition,[3],-2% (inactive)
same,growth inhibition,[4],97% (active)
same,outcome,[5],inactive
same,outcome,[6],inactive
same,outcome,[7],inactive
Cc1[nH]c(/C=C2\C(=O)Nc3ccc(S(=O)(=O)Cc4c(Cl)cccc4Cl)cc32)c(C)c1C(=O)N1CCC[C@@H]1CN1CCCC1,growth inhibition,[1],92% (active)
same,inhibition,[2],33% (inactive)
same,inhibition,[3],-1% (inactive)
same,growth inhibition,[4],85% (active)
same,outcome,[5],inactive
same,outcome,[6],inactive
same,remaining activity,[8],123% (inactive)
same,AC50,[9],9.34 µM (active)
same,outcome,[10],inactive
same,AC50,[11],26.4 µM (active)
same,AC50,[12],23.5 µM (active)
same,AC50,[13],9.34 µM (active)
same,AC50,[14],8.33 µM (active)
same,AC50,[15],8.33 µM (active)
same,AC50,[16],5.9 µM (active)
same,outcome,[17],inactive
same,fold change,"[18]; stronger effect = lower value, cell number ratio, induced over uninduced",1.1 (inactive)
same,fold change,[18]; measured here: relative caspase fold change +Dox/-Dox,1.29
same,cell count,"[18]; measured here: total cells with miR-34 induction, stronger effect = lower value",5950
same,cell count,[18]; measured here: total cells without miR-34 induction,5410
same,SSMD,[19],0.661
same,cell count,[19],7510
same,plate-normalised HSF1 focus index,[19],1.05 (inactive)
same,z-score,[20],-0.7 (inactive)
O=c1[nH]ccc2nc(N[C@@H]3CCNC3)nc(Nc3cc(Cl)cc(Cl)c3)c12,growth inhibition,[1],99% (active)
same,inhibition,[2],99% (active)
same,inhibition,[3],-2% (inactive)
same,growth inhibition,[4],101% (active)
same,outcome,[5],inactive
same,outcome,[6],inactive
